Shown are actives, neighbours in structure and some others; about 19% of the full set was active somewhere.
HT1080 IDH1KD tx: qHTS for induction of synthetic lethality in tumor cells producing 2HG: qHTS for the HT-1080-IDH1KD cell line | HT-1080 IDH1 knockdown viability, ATP luminescence, 48 h | Potency, µM (doses to about 46.1 µM), inactives show at the highest dose activity, negative = toxicity, usual class: cytotoxic | 360,000 compounds, 2% hits;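 note: potency is the fitted concentration of half-maximal effect; 0% = DMSO wells and -100% = cell-free medium wells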
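Luminescent ATP read-out (CellTiter-Glo, 10 min at room temperature) after 48 h compound exposure at 37 °C gave viability of IDH1-knockdown HT-1080 cells. Activity was normalised to DMSO and cell-free wells, then fitted as concentration-response curves.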
IL1B secr inh: qHTS for Inhibitors of Inflammasome Signaling: IL-1-beta AlphaLISA Primary Screen; THP-1 LPS/ATP IL-1B secretion, AlphaLISA, 16 h; hits give low values; activity change, % at 57.5 µM; 360,000 compounds, 4.7% hits; in the data active = activity change below about -50%; inconclusive = mostly about -30% to -49%
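Secreted IL-1B measured by AlphaLISA bead assay after 16 h compound exposure of THP-1 cells; compounds (final up to 57.5 uM) added 1 h before LPS (250 ng/mL) and ATP (1.25 mM) stimulation; lower signal means less secretion.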
HT1080NT lethal: qHTS for induction of synthetic lethality in tumor cells producing 2HG: qHTS for the HT-1080-NT fibrosarcoma cell line; HT-1080-NT fibrosarcoma viability, CellTiter-Glo ATP luminescence, 48 h; AID 686970, 2013; 360,000 compounds, 1.6% hits; Potency, µM (highest dose often 46.1 µM), without a hit: at the top dose activity, negative = less viability, actives largely listed as cytotoxic;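 note: NT is the 2HG producing partner of a matched IDH1 knockdown line; potency is the fitted concentration of half-maximal effect; 0% = DMSO-treated cells and -100% = media-only wells without cells; nearly all actives have a fitted effect of over 55% in size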
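HT-1080-NT; 750 cells/well; 5% FBS RPMI; 48 h compound, 37 degrees C; CellTiter-Glo luminescence; curve fitting and curve-class assignment.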
DT40 TDP1 no CPT: qHTS for Inhibitors of human tyrosyl-DNA phosphodiesterase 1 (TDP1): qHTS in cells in absence of CPT; AID 686978, 2013; 420,000 compounds, 15% hits; Potency, µM (series often up to 46.2 µM), for inactives: top-dose activity change, negative = growth inhibition, hits mostly inhibitors; DT40 Tdp1-/- hTDP1 cells, no CPT, ATP luminescence, 48 h; note: potency is the fitted concentration of half-maximal effect; nearly all actives have a fitted effect of over 55% in size
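A cellular qHTS used chicken DT40 cells lacking endogenous Tdp1 but carrying stably transfected human TDP1. Compounds were applied without camptothecin, and cell growth kinetics were judged by ATP-dependent luminescence after ≥48 hr.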
DT40 TDP1 CPT: qHTS for Inhibitors of human tyrosyl-DNA phosphodiesterase 1 (TDP1): qHTS in cells in presence of CPT; Potency, µM (series often up to 46.2 µM), inactives show at the highest dose activity change, negative = growth inhibition, usual class: inhibitors; 420,000 compounds, 12% hits; chicken DT40 Tdp1-/-;hTDP1 cells + 20 nM CPT, ATP luminescence, 48 h; note: potency is the fitted concentration of half-maximal effect; nearly all actives have a fitted effect of over 55% in size
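Chicken DT40 Tdp1-/- cells stably complemented with human TDP1 were seeded at 400 cells/well in medium containing 20 nM camptothecin, exposed to pin-transferred compounds, and grown at 37 °C for at least 48 hr. Viability was read as ATP luminescence.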
Starred values were filed as active, the others as inactive; ? = inconclusive; . = not tested or not shown; [ ] = remark or other dose. Unless noted, calls come from the whole dose curve; as a rule, active = well fitted curve in the direction sought with a large enough effect; inconclusive = small, poorly fitted or top-dose-only effect, or another doubt; inactive = no such curve, though single readings can be large; an effect the other way counts as inactive or inconclusive. Unless noted, % is set by controls: 0 for no effect and ±100 for the full control effect.

SMILES	HT1080 IDH1KD tx	IL1B secr inh	HT1080NT lethal	DT40 TDP1 no CPT	DT40 TDP1 CPT
O=C(C1CCN(S(=O)(=O)N2CCOCC2)CC1)N1CCN(c2ccc(F)cc2)CC1	-8.9%	8.5	-15.1%	10.3µM*	8.2µM*
COc1ccc(CNC(=O)CCCN2C(=O)COc3ccc(C)cc32)cc1	.	.	.	-19.0%	?
Cc1ccc2cc(C#N)c(N3CCN(C(=O)c4cccs4)CC3)nc2c1	11.0%	4.8	-0.3%	20.6µM*	?
Cc1ccc(CN2C(=O)CSc3ccc(C(=O)NC4CC4)cc32)cc1	-11.5%	-9.8	-8.7%	?	-7.1%
CCOc1ccccc1C(=O)Nc1nnc(CC)s1	-1.9%	14.1	9.5%	20.6µM*	16.4µM*
O=C(Cn1cnc2ccccc21)OCC(=O)N1CCc2ccccc2C1	-3.8%	41.9	-3.6%	-18.3%	-14.7%
CCOc1ccccc1N=C1SCC(C)N1C(=O)C1CCN(c2ncnc3sc(C)c(C)c23)CC1 (stereo unspecified)	-3.1%	0.0	2.8%[9.24 µM]	14.6µM*	20.6µM*
N#C[C@H]1C(O)C(O)c2ccccc2N1C(=O)c1ccccc1 (stereo partly specified)	6.7%	27.0	7.7%	-6.0%	5.5%
COc1cccc(/C=C(\C#N)c2nc3ccc(C)cc3[nH]2)c1	.	.	.	18.4µM*	18.4µM*
C[N+](C)(C)CC/C=C1/c2ccccc2CSc2ccccc21	-6.3%	-19.4	-5.9%	?	?
Cc1cc2oc3cc(NCCC4CCCN4C)ccc3c(=O)c2cc1C (stereo unspecified)	?	-85.3*	?	5.8µM*	8.2µM*
CC(C)(C)NNC(=S)Nc1cccc(C(F)(F)F)c1	10.3µM*	?	-21.9%	1.16µM*	3.26µM*
Cc1ccc(OCCC(=O)OCC(=O)N2CCN(S(=O)(=O)c3ccc(C)cc3C)CC2)cc1	8.1%	6.8	2.8%	?	?
COC(=O)CC1CC2(C(=O)OC)c3[nH]c4ccccc4c3CCN2C1=O (stereo unspecified)	16.6%	16.6	0.2%	0.6%	-4.1%
O=C(CCl)c1ccc2c(c1)CCCC2	.	.	.	0.794µM*	0.891µM*
CC1(C)CC(Nc2ccc(Nc3ccccc3)cc2)CC(C)(C)N1	-24.6%	-81.0*	?	4.61µM*	16.4µM*
Cc1ccsc1/C=N/N1CCN(Cc2ccccc2)CC1	-14.0%	-15.9	17.7%	-23.0%	0.2%
CC1Cc2ccccc2N1C(=O)CSc1nc2ccccc2s1 (stereo unspecified)	-4.8%	-15.8	-2.1%	?	?
Cc1cccc(NS(=O)(=O)c2cccc(C(=O)N3CCCCCC3)c2)c1	-6.2%	8.0	-1.7%	?	?
Cc1ccc(-n2cccn2)c(CN2CCCC(C(=O)c3sccc3C)C2)c1 (stereo unspecified)	?	-95.2*	?	23.1µM*	23.1µM*
CC(C)CNC(=O)c1cccc2c1-c1ccccc1C2=O	10.6%	29.2	0.8%	5.9%	19.4%
CC1=C(C(=O)Nc2ccc(C)cc2C)C(c2ccc(C)o2)NC(=O)N1 (stereo unspecified)	23.4%	-0.8	10.3%	16.1%	2.7%
CCCNC(=O)C1CCC(Cn2c(=O)c3sccc3n(CC(=O)N3CCCC3)c2=O)CC1 (stereo unspecified)	.	.	.	3.7%	-0.4%
CCCS(=O)(=O)c1nc(S(=O)(=O)c2ccc(C)cc2)c(NC(C)c2ccccc2)s1 (stereo unspecified)	.	.	.	10.3µM*	?
Cc1cc(C(=O)N2CCN(c3cccc(Cl)c3)CC2)c(C)o1	16.4µM*	-2.3	?	16.4µM*	18.4µM*
SMILES	HT1080 IDH1KD tx	IL1B secr inh	HT1080NT lethal	DT40 TDP1 no CPT	DT40 TDP1 CPT
Cc1c(-c2ccccc2)nc2ccccc2c1C(=O)Oc1ccc([N+](=O)[O-])cc1	5.7%	-50.9*	14.5%	5.8µM*	8.2µM*
COc1ccc(Cn2ccnc2SCC(=O)Nc2nnc(C)s2)cc1	10.1%	46.0	0.2%	16.3%	-21.5%
N#Cc1c(C(F)(F)F)cc(-c2cccs2)nc1SCC(=O)Nc1ccc(Cl)cc1	.	.	.	?	16.4µM*
NC(=O)CCCCC1CCSS1 (stereo unspecified)	.	.	.	-2.6%	6.6%
O=C(NCc1ccncc1)[C@@H]1CCCN1C(=O)[C@H]1CCCN1C(=O)c1cccc(Cl)c1	-0.7%	71.6	12.4%	-17.4%	-28.0%
N=c1n(CCCOc2ccc(Br)cc2)c2ccccc2n1CC(N)=O	?	-14.2	?	16.4µM*	18.4µM*
COC(=O)c1cc(OC)c(OC)cc1NC(=O)C(C)c1ccc([N+](=O)[O-])cc1 (stereo unspecified)	4.7%	2.2	0.5%	?	?
COc1ccc(-c2cccc(NC(=O)c3ccco3)c2)nn1	-0.9%	-9.9	-2.3%	25.9µM*	?
COc1ccc(C(c2nnnn2C(C)(C)C)N2CCN(C(=O)c3ccco3)CC2)cc1 (stereo unspecified)	0.1%	-17.4	17.6%	-23.9%	5.9%
COc1ccc(N2CCN(C(=O)CS(=O)(=O)c3cccc4nsnc34)CC2)cc1	.	.	.	-28.5%	-13.8%
CCOc1ccc(C(=O)Nc2cc(C)ccn2)cc1	11.6µM*	-8.8	?	23.1µM*	7.31µM*
Cc1cc(C)c[n+](CC(=O)c2ccc(NC(=O)c3ccccc3)cc2)c1	2.4%	0.0	1.9%	?	?
Cc1ccc(S(=O)(=O)N2CCN(c3ccnc(-c4cccs4)n3)CC2)cc1	1.4%	.	1.0%	?	?
CCc1ccccc1Nc1cc(C(=O)NCc2ccc(C)cc2)c2ccccc2n1	.	.	.	?	20.6µM*
O=S(=O)(c1ccc(Cl)cc1Cl)n1ccnc1	.	.	.	-13.9%	-5.5%
O=C(/C=C/c1cccc(C(F)(F)F)c1)Nc1cccc(C(F)(F)F)c1	7.94µM*	-92.4*	11.2µM*	23.1µM*	23.1µM*
COc1ccc(N2CCN(C(=O)Cn3nc(Cc4cccnc4)c4ccccc4c3=O)CC2)cc1	.	.	.	?	-28.3%
Cc1ccc(-n2nc3c(=O)n(CCCC(=O)NCc4ccc(F)cc4)nc(C)c3c2C)cc1	-3.2%	-8.0	10.0%	?	?
O=C(NCCc1ccccc1)c1ccc(-c2ccccc2C(F)(F)F)o1	?	-58.6*	?	?	9.2µM*
